Experimental data reported in PubChem BioAssay (Tox21).
Records with an inconclusive call do not appear. Entries that show only a call come without a potency. Calls of active or inactive are those of the source. Unless noted, the call rests on the fitted dose curve; in most records, active means well fitted curve in the direction sought with a large enough effect in the repeat runs; inconclusive means weak or mixed curves; inactive means no such curve, though single readings can be large; an effect the other way counts as inactive or inconclusive.

Key:
[1] = target: Aryl hydrocarbon receptor (Homo sapiens) (UniProt P35869); test: qHTS assay to identify small molecule that activate the aryl hydrocarbon receptor (AhR) signaling pathway (AID 743085); further: nearly all actives have a fitted effect of over 15% in size; further: potency means the concentration at half of the fitted maximal effect;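 on activation: HG2L7.5c1 human HepG2 liver cells with stably integrated DRE-driven firefly reporter; series mostly up to about 70 µM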
Sequence of Aryl hydrocarbon receptor (Homo sapiens) (P35869 whole entry, looked up): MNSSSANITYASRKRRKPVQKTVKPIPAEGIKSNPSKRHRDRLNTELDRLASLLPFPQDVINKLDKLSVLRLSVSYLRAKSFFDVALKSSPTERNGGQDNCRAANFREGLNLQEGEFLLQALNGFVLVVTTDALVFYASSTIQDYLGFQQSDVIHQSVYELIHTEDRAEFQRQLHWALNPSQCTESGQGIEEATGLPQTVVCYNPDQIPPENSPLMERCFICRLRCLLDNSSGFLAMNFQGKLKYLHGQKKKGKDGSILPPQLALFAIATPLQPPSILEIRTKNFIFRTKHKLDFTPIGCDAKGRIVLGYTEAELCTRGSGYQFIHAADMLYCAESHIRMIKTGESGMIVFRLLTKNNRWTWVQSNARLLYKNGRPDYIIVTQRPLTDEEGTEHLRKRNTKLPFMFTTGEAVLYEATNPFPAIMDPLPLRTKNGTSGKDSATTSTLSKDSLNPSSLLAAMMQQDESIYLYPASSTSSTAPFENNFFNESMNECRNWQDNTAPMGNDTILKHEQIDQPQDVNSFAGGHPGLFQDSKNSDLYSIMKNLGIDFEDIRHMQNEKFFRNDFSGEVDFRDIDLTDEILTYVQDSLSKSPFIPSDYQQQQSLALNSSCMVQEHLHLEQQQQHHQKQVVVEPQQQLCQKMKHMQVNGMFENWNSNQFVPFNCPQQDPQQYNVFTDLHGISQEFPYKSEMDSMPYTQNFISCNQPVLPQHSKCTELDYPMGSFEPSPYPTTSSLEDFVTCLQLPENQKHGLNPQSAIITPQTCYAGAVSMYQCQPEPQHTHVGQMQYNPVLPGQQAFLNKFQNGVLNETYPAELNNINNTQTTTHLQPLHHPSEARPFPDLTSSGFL
Outline: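 AhR agonist activity is inferred from enhanced light output of a DRE-controlled firefly luciferase reporter in HepG2 cells, measured with ONE-Glo following 24 h treatment at 37C.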

[2] = qHTS assay to identify small molecule that activate the aryl hydrocarbon receptor (AhR) signaling pathway - cell viability counter screen (AID 743086);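 further: HepG2 liver cells carrying the AhR DRE luciferase reporter; series mostly up to about 70 µM; nearly all actives have a fitted effect of over 45% in size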
Outline: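 HepG2-AhR-luc (HG2L7.5c1) cells, 4000/well, treated 24 h at 37 C with compound; viability measured as CellTiter-Fluor fluorescence after 30 min in the same wells as the luciferase read.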

[3] = target: Peroxisome proliferator-activated receptor gamma (Homo sapiens) (UniProt P37231); test: qHTS assay to identify small molecule agonists of the peroxisome proliferator-activated receptor gamma (PPARg) signaling pathway (AID 743094; active means well fitted activation curve with a large enough effect in the signal ratio in the repeat runs, not every such curve was filed as active; the % refers to the signal ratio)
Sequence of Peroxisome proliferator-activated receptor gamma (Homo sapiens) (P37231 whole entry, looked up): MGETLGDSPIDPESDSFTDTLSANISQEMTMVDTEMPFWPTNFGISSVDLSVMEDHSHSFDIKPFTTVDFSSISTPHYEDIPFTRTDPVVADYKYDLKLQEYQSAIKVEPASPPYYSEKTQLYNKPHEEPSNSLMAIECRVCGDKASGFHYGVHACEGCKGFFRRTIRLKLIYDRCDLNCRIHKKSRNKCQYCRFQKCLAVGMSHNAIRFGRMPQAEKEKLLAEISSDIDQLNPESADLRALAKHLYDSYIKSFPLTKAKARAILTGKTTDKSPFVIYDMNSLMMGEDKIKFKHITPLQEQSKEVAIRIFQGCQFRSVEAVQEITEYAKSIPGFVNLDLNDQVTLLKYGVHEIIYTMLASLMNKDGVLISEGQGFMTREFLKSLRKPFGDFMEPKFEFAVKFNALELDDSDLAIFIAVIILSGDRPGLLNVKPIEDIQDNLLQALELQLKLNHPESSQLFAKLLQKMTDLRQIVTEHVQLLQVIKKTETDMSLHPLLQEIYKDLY
Outline: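 Agonism was assessed in a beta-lactamase reporter system, HEK293H cells with a stably integrated UAS-bla construct under PPARg control; the 17 h treatment at 37C preceded a 1 h room-temperature FRET substrate read.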

[4] = target: Peroxisome proliferator-activated receptor gamma (Homo sapiens) (UniProt P37231); test: qHTS assay to identify small molecule antagonists of the peroxisome proliferator-activated receptor gamma (PPARg) signaling pathway (AID 743191; calls by dose curve; further: series mostly up to about 63 µM; nearly all actives have a fitted effect of over 30% in size)
Outline: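 GeneBLAzer PPARg UAS-bla HEK293H cells, 5 h post-plating, exposed to compounds 17 h at 37C. LiveBLAzer B/G FRET substrate added for 1 h at room temperature; beta-lactamase reporter read by fluorescence intensity.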

[5] = qHTS assay to identify small molecule antagonists of the peroxisome proliferator-activated receptor gamma (PPARg) signaling pathway - cell viability counter screen (AID 743194); further: nearly all actives have a fitted effect of over 55% in size
Outline: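 Cytotoxicity counter screen in PPARg-bla HEK293H cells, same wells as reporter assay. Compounds plus 50 nM rosiglitazone (final) for 17 h at 37 C, then viability read by CellTiter-Glo luminescence.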

[6] = qHTS assay for small molecule agonists of the antioxidant response element (ARE) signaling pathway (AID 743202; active means well fitted activation curve with a large enough effect in the signal ratio in the repeat runs, not every such curve was filed as active; the % refers to the signal ratio; further: potency means the concentration at half of the fitted maximal effect)
Outline: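 HepG2 ARE-bla reporter line, 2,000 cells/well; 5 h preincubation 37 C/5% CO2; compound (DMSO) 16 h 37 C; B/G FRET substrate 2 h RT; fluorescence intensity.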

[7] = qHTS assay for small molecule agonists of the antioxidant response element (ARE) signaling pathway - cell viability counter screen (AID 743203; calls by dose curve; further: nearly all actives have a fitted effect of over 55% in size)
Outline: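 ATP content via CellTiter-Glo luminescence served as the viability measure. Cells: ARE-bla HepG2, 2,000 per well. Exposure: 16 hrs, 37C/5% CO2.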

[8] = qHTS assay for small molecule activators of the heat shock response signaling pathway - cell viability counter screen (AID 743209); further: nearly all actives have a fitted effect of over 50% in size
Outline: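 Compounds dissolved in DMSO were added to overnight-plated HSE-bla HeLa cells and left 5 h at 37 C. Cell viability was quantified by luminescence using CellTiter-Glo.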

[9] = qHTS assay for small molecule activators of the heat shock response signaling pathway (AID 743210; active means well fitted activation curve with a large enough effect in the signal ratio in the repeat runs, with a control signal flat, not every such curve was filed as active; the % refers to the signal ratio;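 further: HeLa cells with beta-lactamase reporter driven by heat shock elements; series mostly up to about 63 µM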)
Outline: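 Beta-lactamase reporter read-out: FRET substrate fluorescence after 2.5 h at RT, following 5 h compound treatment at 37 C of HeLa cells carrying HSE-driven bla reporter; quantitative HTS format.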

[10] = qHTS assay to identify small molecule agonists of the peroxisome proliferator-activated receptor delta (PPARd) signaling pathway - cell viability counter screen (AID 743211); further: nearly all actives have a fitted effect of over 55% in size
Outline: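 qHTS cell viability: PPARd-bla HEK293H; 17 h cpd, 37C; CellTiter-Glo, luminescence at 30 min RT.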

[11] = target: Bile acid receptor (Homo sapiens) (UniProt Q96RI1); test: qHTS assay to identify small molecule antagonists of the farnesoid-X-receptor (FXR) signaling pathway (AID 743217; active means well fitted inhibition curve with a large enough effect in the signal ratio in the repeat runs, not every such curve was filed as active; the % refers to the signal ratio)
Sequence of Bile acid receptor (Homo sapiens) (Q96RI1 whole entry, looked up): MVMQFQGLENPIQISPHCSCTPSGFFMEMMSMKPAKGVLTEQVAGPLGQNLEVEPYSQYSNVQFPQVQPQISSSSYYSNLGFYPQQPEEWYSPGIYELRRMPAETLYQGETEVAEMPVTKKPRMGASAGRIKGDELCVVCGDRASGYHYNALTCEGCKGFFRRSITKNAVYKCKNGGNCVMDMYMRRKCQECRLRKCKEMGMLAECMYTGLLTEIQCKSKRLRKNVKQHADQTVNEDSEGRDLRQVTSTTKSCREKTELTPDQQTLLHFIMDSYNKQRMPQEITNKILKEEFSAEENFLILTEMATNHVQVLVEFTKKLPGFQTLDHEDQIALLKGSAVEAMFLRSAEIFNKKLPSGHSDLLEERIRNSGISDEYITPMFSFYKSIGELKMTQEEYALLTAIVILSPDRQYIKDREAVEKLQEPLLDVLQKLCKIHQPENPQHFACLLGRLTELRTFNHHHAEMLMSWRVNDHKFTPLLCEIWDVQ
Outline: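 Test compounds are pin-transferred onto FXR-bla HEK 293T cells, then chenodeoxycholic acid is added at 50 uM final. After 16 h at 37 °C, LiveBLAzer B/G substrate is applied for 2 h at room temperature and fluorescence read.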

[12] = qHTS assay to identify small molecule agonists of the farnesoid-X-receptor (FXR) signaling pathway - cell viability counter screen (AID 743218); further: nearly all actives have a fitted effect of over 45% in size
Outline: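 Quantitative HTS counter screen measuring ATP-based viability via CellTiter-Glo luminescence in HEK 293T cells carrying a UAS-driven beta-lactamase reporter, after 16 h compound exposure at 37 C.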

[13] = target: Bile acid receptor (Homo sapiens) (UniProt Q96RI1); test: qHTS assay to identify small molecule agonists of the farnesoid-X-receptor (FXR) signaling pathway (AID 743220; active means well fitted activation curve with a large enough effect in the signal ratio in the repeat runs, not every such curve was filed as active; the % refers to the signal ratio)
Outline: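 FXR-UAS-bla HEK 293T cells carrying a UAS-driven beta-lactamase reporter were plated for 5 h at 37C/5% CO2, then exposed to DMSO-dissolved Tox21 10K compounds for 16 h at 37C. A LiveBLAzer B/G FRET substrate was loaded for 2 h at room temperature before fluorescence reading.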

[14] = qHTS assay to identify small molecule antagonists of the farnesoid-X-receptor (FXR) signaling pathway - cell viability counter screen (AID 743221; active means well fitted cell-killing curve with a large enough effect in the repeat runs, not every such curve was filed as active; further: nearly all actives have a fitted effect of over 50% in size)
Outline: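 After a 5 h settling period, FXR-bla HEK 293T cells receive compound and chenodeoxycholic acid (50 uM final) and incubate 16 h at 37 C; CellTiter-Glo luminescence, read after 30 min at room temperature, reports cell viability.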

[15] = target: Vitamin D3 receptor (Homo sapiens) (UniProt P11473); test: qHTS assay to identify small molecule agonists of the vitamin D receptor (VDR) signaling pathway (AID 743222; calls by dose curve)
Sequence of Vitamin D3 receptor (Homo sapiens) (P11473 whole entry, looked up): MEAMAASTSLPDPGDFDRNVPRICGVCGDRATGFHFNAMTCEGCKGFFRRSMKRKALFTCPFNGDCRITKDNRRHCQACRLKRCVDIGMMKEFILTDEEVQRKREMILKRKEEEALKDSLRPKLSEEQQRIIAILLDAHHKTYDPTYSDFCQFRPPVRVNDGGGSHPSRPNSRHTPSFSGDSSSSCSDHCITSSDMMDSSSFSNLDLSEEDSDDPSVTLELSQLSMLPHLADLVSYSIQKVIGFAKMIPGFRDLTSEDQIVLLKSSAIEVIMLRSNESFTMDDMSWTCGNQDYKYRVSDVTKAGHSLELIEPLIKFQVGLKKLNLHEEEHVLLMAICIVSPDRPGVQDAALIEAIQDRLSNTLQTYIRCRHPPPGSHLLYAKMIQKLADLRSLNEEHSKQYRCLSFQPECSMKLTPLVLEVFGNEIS
Outline: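 Tox21 cell reporter format: VDR-bla line, 16 h compound exposure in 5% CO2 at 37C, then fluorescence intensity after 2 h with LiveBLAzer B/G FRET substrate.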

[16] = target: Vitamin D3 receptor (Homo sapiens) (UniProt P11473); test: qHTS assay to identify small molecule antagonists of the vitamin D receptor (VDR) signaling pathway (AID 743223; active means well fitted inhibition curve with a large enough effect in the signal ratio in the repeat runs, not every such curve was filed as active; the % refers to the signal ratio)
Outline: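 Reporter line VDR-bla; stimulus 1alpha,25-(OH)2 vitamin D3, 3 nM final; compound co-addition, 16 h 37C/5% CO2; LiveBLAzer B/G substrate 2 h RT; fluorescence intensity.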

[17] = target: Peroxisome proliferator-activated receptor delta (Homo sapiens) (UniProt Q03181); test: qHTS assay to identify small molecule agonists of the peroxisome proliferator-activated receptor delta (PPARd) signaling pathway (AID 743212; calls by dose curve)
Sequence of Peroxisome proliferator-activated receptor delta (Homo sapiens) (Q03181 whole entry, looked up): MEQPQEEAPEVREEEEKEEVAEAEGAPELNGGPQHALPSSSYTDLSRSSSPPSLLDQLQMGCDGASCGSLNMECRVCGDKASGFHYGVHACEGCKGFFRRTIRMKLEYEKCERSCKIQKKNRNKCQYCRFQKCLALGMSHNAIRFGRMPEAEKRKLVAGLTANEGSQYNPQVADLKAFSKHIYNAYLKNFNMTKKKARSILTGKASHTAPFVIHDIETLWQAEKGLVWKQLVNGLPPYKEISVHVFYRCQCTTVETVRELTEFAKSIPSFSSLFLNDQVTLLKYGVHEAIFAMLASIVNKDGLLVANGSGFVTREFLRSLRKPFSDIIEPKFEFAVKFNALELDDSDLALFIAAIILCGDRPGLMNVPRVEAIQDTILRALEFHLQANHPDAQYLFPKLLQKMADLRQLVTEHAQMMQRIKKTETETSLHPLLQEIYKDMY
Outline: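 Read-out: beta-lactamase FRET fluorescence after 2 h room-temperature incubation with LiveBLAzer B/G substrate. Cells were HEK293H carrying a UAS-bla reporter for PPARd, treated at 37 C with DMSO-dissolved compounds.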

[18] = qHTS assay to identify small molecule antagonists of the peroxisome proliferator-activated receptor delta (PPARd) signaling pathway - cell viability counter screen (AID 743213); further: nearly all actives have a fitted effect of over 50% in size
Outline: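 PPARd-bla HEK293H cells (3000/well) got compound plus 300 nM L165041 agonist for 17 h at 37 C. Viability in the same wells came from CellTiter-Glo luminescence after 30 min at room temperature.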

[19] = target: Peroxisome proliferator-activated receptor delta (Homo sapiens) (UniProt Q03181); test: qHTS assay to identify small molecule antagonists of the peroxisome proliferator-activated receptor delta (PPARd) signaling pathway (AID 743215; active means well fitted inhibition curve with a large enough effect in the signal ratio in the repeat runs, not every such curve was filed as active; the % refers to the signal ratio;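 further: cells stimulated with agonist L165041 at 300 nM final during compound exposure; series mostly up to about 62 µM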)
Outline: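 Here, a reporter line (HEK293H, beta-lactamase under a UAS) measures PPARd signaling. Compounds are tested against agonist L165041 at 300 nM final concentration over 17 h at 37 C, with fluorescence read after substrate.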

[20] = qHTS assay to identify small molecule agonists of the vitamin D receptor (VDR) signaling pathway - cell viability counter screen (AID 743224); further: series mostly up to about 63 µM; nearly all actives have a fitted effect of over 50% in size
Outline: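 CellTiter-Glo viability readout on VDR-bla cells, measured after 16 h of compound treatment at 37C in the same wells.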

Row | Compound | Potency [1] | Potency [2] | Potency [3] | Potency [4] | Potency [5] | Potency [6] | Potency [7] | Potency [8] | Potency [9] | Potency [10] | Potency [11] | Potency [12] | Potency [13] | Potency [14] | Potency [15] | outcome [16] | Potency [17] | Potency [18] | Potency [19] | Potency [20]
1 | O=C(O)CC(=O)C(=O)O | inactive | inactive | inactive | inactive | inactive | inactive | inactive | inactive | inactive | inactive | inactive | inactive | inactive | inactive | inactive | inactive |  |  |  | 
2 | CCCCCCCCCCCc1ccccc1 | inactive | inactive | inactive | inactive | inactive | inactive | inactive | inactive | inactive | inactive | inactive | inactive | inactive | inactive | inactive | inactive | inactive | inactive | inactive | inactive
3 | O=C1CCC(=O)O1 | inactive | inactive | inactive | inactive | inactive | inactive | inactive | inactive | inactive | inactive | inactive | inactive | inactive | inactive |  |  | inactive |  | inactive | inactive
4 | Cc1c(N)cccc1[N+](=O)[O-] | inactive | inactive | inactive | inactive | inactive | inactive | inactive | inactive | inactive | inactive |  | inactive |  | inactive |  |  | inactive | inactive | inactive | inactive
5 | CNC(=O)CN(CCN(CCN(CC(=O)[O-])CC(=O)NC)CC(=O)[O-])CC(=O)[O-].O.[Gd+3] | inactive | inactive | inactive | inactive | inactive | inactive | inactive | inactive |  | inactive |  |  |  | inactive |  | inactive | inactive | inactive | inactive | inactive
6 | CC[N+]1(CC)CCC(=C(c2ccccc2)c2ccccc2)C1C (stereo not drawn) | inactive | inactive | inactive | inactive | inactive | inactive | inactive | inactive | inactive | inactive |  |  |  | inactive | inactive | inactive | inactive | inactive | inactive | 
7 | O=C(O)c1ccc(S(=O)(=O)O)cc1C(=O)O | inactive | inactive | inactive | inactive | inactive | inactive | inactive | inactive |  | inactive |  | inactive |  | inactive | inactive |  | inactive | inactive | inactive | inactive
8 | C=C(C)C(=O)OCC | inactive | inactive | inactive | inactive | inactive | inactive | inactive | inactive |  | inactive | inactive | inactive | inactive | inactive | inactive | inactive | inactive |  | inactive | inactive
9 | CCN(CC)CCOC(=O)C(Cc1cccc2ccccc12)CC1CCCO1 (stereo not drawn) | inactive | inactive | inactive | inactive | inactive | inactive | inactive | inactive |  | inactive |  | inactive |  | inactive | inactive | inactive |  | inactive |  | inactive
10 | C[N+](C)(C)CCOC(=O)CCC(=O)OCC[N+](C)(C)C | inactive | inactive | inactive | inactive | inactive | inactive | inactive | inactive |  |  |  |  |  | inactive |  |  |  |  |  | inactive
11 | CC(=O)c1cccc([N+](=O)[O-])c1 | inactive | inactive | inactive | inactive | inactive | inactive | inactive | inactive |  | inactive | inactive | inactive | inactive | inactive | inactive | inactive | inactive | inactive | inactive | inactive
12 | C#CCN(C)CCCOc1ccc(Cl)cc1Cl | 23.7 µM (active) | inactive | inactive | inactive | inactive | 15 µM (active) | inactive | inactive | inactive | inactive | inactive | inactive | inactive | inactive | inactive | inactive | inactive |  |  | inactive
13 | CCO[Si](CCCCl)(OCC)OCC | inactive | inactive | inactive | inactive | inactive | inactive | inactive | inactive | inactive |  |  | inactive |  | inactive |  | inactive | inactive | inactive | inactive | 
14 | CC(CC=O)c1ccccc1 (stereo not drawn) | inactive | inactive | inactive | inactive | inactive | inactive | inactive | inactive | inactive | inactive |  |  |  | inactive |  | inactive | inactive | inactive | inactive | inactive
15 | CC1OC(=O)C(C)OC1=O (stereo not drawn) | inactive | inactive | inactive | inactive | inactive | inactive | inactive | inactive | inactive | inactive | inactive | inactive | inactive | inactive | inactive | inactive | inactive |  | inactive | inactive
16 | Cc1cccc(C)c1NC(=O)CN(CC(=O)O)CC(=O)O | inactive | inactive | inactive | inactive | inactive | inactive | inactive | inactive | inactive | inactive | inactive | inactive | inactive | inactive |  |  | inactive |  | inactive | inactive
